Read-out in test [1]: Vascular endothelial growth factor receptor 2 (Homo sapiens) (UniProt P35968)
Kind of test: BSK_4H_VEGFRII: BioMAP Diversity Plus: 4H Assay for Vascular endothelial growth factor receptor 2 (VEGFR2) Biomarker Activity (AID 2283031).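 For AC50: cell-surface VEGFR2 protein level quantified by ELISA.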 The following applies: primary human endothelial cells (HUVEC); actives raise or lower the signal. The method in brief:
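Primary human umbilical vein endothelial cells in the BioMAP 4H system were dosed with test chemical, and 24 h later VEGFRII was measured by ELISA. Activity was fitted bidirectionally against DMSO as negative control and baseline.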

Read-out in test [2]: Human Leukocyte Antigen - DR isotype (HLADR), HLA-DRA (gene 3122)
Kind of test: BSK_BE3C_HLADR: BioMAP Diversity Plus: BE3C Assay for Human Leukocyte Antigen - DR isotype (HLADR) Biomarker Activity (AID 2283032). To be noted: primary human bronchial epithelial cells; actives raise or lower the signal. The method in brief:
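Signal came from an ELISA for HLA-DR in human bronchial epithelial primary cells harvested 24 h after treatment; gain- and loss-of-signal fitting used DMSO controls as reference.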

Read-out in test [3]: Vascular cell adhesion molecule 1 (VCAM1), VCAM1 (gene 7412)
Kind of test: BSK_4H_VCAM1: BioMAP Diversity Plus: 4H Assay for Vascular cell adhesion molecule 1 (VCAM1) Biomarker Activity (AID 2283033).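 For outcome: cell-surface VCAM-1 protein measured by ELISA.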 To be noted: primary human endothelial cells (HUVEC); actives raise or lower the signal. The method in brief: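 Endpoint derived from bidirectional fitting against DMSO controls of VCAM-1 ELISA signal in umbilical vein endothelial cells sampled at 24 h following treatment.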

Read-out in test [4]: Interferon-gamma inducible Protein 10 (IP10), CXCL10 (gene 3627)
Kind of test: BSK_BE3C_IP10: BioMAP Diversity Plus: BE3C Assay for Interferon-gamma inducible Protein 10 (IP10) Biomarker Activity (AID 2283034). To be noted: primary human bronchial epithelial cells; actives raise or lower the signal. The method in brief: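 Using primary human bronchial epithelial cultures, the assay captures IP-10 by ELISA one day (24 h) after exposure. Parallel SRB staining of total protein flags overt cytotoxicity. Fits run bidirectionally relative to DMSO.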

Read-out in test [5]: Monokine induced gamma interferon (MIG), CXCL9 (gene 4283)
Kind of test: BSK_BE3C_MIG: BioMAP Diversity Plus: BE3C Assay for Monokine induced gamma interferon (MIG) Biomarker Activity (AID 2283035).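 Note: MIG protein measured by ELISA in BE3C cultures after 24 h of dosing.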 To be noted: primary human bronchial epithelial cells; actives raise or lower the signal. The method in brief:
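MIG level was determined by ELISA after 24 h chemical treatment of primary human bronchial epithelial cells. Values were fitted bidirectionally with DMSO as the negative control and activity baseline.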

Read-out in test [6]: Transforming growth factor beta 1 (TGFb1), TGFB1 (gene 7040)
Kind of test: BSK_BE3C_TGFb1: BioMAP Diversity Plus: BE3C Assay for Transforming growth factor beta 1 (TGFb1) Biomarker Activity (AID 2283036;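 note: TGF-b1 protein level measured by ELISA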). The following applies: primary human bronchial epithelial cells; actives raise or lower the signal. The method in brief: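 In this human primary bronchial epithelial system, an ELISA quantified TGF-b1 one day after dosing. Endpoint changes in either direction were fitted relative to DMSO.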

Read-out in test [7]: Plasminogen activator inhibitor-1 (PAI1), SERPINE1 (gene 5054)
Kind of test: BSK_BE3C_PAI1: BioMAP Diversity Plus: BE3C Assay for Plasminogen activator inhibitor-1 (PAI1) Biomarker Activity (AID 2283037). To be noted: primary human bronchial epithelial cells; actives raise or lower the signal. The method in brief: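 PAI-1 biomarker levels in treated human bronchial epithelial cells are determined by ELISA at 24 h. Both increases and decreases relative to DMSO are fitted.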

Read-out in test [8]: urokinase plasminogen activator (uPA), PLAU (gene 5328)
Kind of test: BSK_BE3C_uPA: BioMAP Diversity Plus: BE3C Assay for urokinase plasminogen activator (uPA) Biomarker Activity (AID 2283038).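 For outcome: uPA protein level quantified by ELISA in cell cultures; uPA read one day after compound addition.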 To be noted: primary human bronchial epithelial cells; actives raise or lower the signal. The method in brief: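 Human primary bronchial epithelial cells were exposed to chemical for 24 h, then uPA levels were measured by ELISA. Responses were fitted bidirectionally against DMSO as negative control and baseline. Parallel SRB staining of total protein gauged overt cytotoxicity.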

Read-out in test [9]: Urokinase-type plasminogen activator receptor (uPAR), PLAUR (gene 5329)
Kind of test: BSK_BE3C_uPAR: BioMAP Diversity Plus: BE3C Assay for Urokinase-type plasminogen activator receptor (uPAR) Biomarker Activity (AID 2283039).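 For outcome: cells exposed to compound for one day before measurement.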 The following applies: primary human bronchial epithelial cells; actives raise or lower the signal. The method in brief:
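A uPAR ELISA serves as the readout, taken 24 h after treating primary human bronchial epithelial cells. Responses in either direction are fitted against DMSO, which defines baseline activity.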

Read-out in test [10]: Interleukin-6 (IL6), IL6 (gene 3569)
Kind of test: BSK_CASM3C_IL6: BioMAP Diversity Plus: CASM3C Assay for Interleukin-6 (IL6) Biomarker Activity for (AID 2283040). The following applies: primary human coronary artery smooth muscle cells; actives raise or lower the signal.

Read-out in test [11]: Tissue plasminogen activator (tPA), PLAT (gene 5327)
Kind of test: BSK_BE3C_tPA: BioMAP Diversity Plus: BE3C Assay for Tissue plasminogen activator (tPA) Biomarker Activity (AID 2283041).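 For outcome: tPA level quantified by ELISA one day after compound addition.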 The following applies: primary human bronchial epithelial cells; actives raise or lower the signal. The method in brief: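 Bidirectional curve fitting relative to DMSO defined activity, with tPA detected by ELISA in chemically treated human bronchial epithelial primary cells at 24 hours.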

Read-out in test [12]: Interleukin-8 (IL8), CXCL8 (gene 3576)
Kind of test: BSK_CASM3C_IL8: BioMAP Diversity Plus: CASM3C Assay for Interleukin-8 (IL8) Biomarker Activity (AID 2283042).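 Note: IL-8 protein level quantified by ELISA.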 The following applies: primary human coronary artery smooth muscle cells; actives raise or lower the signal.

Read-out in test [13]: Human Leukocyte Antigen - DR isotype (HLADR), HLA-DRA (gene 3122)
Kind of test: BSK_CASM3C_HLADR: BioMAP Diversity Plus: CASM3C Assay for Human Leukocyte Antigen - DR isotype (HLADR) Biomarker Activity (AID 2283043).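 Note: cell-surface HLA-DR protein level quantified by ELISA.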 To be noted: primary human coronary artery smooth muscle cells; actives raise or lower the signal.

Read-out in test [14]: Macrophage colony-stimulating factor (MCSF), CSF1 (gene 1435)
Kind of test: BSK_CASM3C_MCSF: BioMAP Diversity Plus: CASM3C Assay for Macrophage colony-stimulating factor (MCSF) Biomarker Activity (AID 2283044).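 Note: M-CSF protein amount quantified by ELISA after 24 h exposure.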 To be noted: primary human coronary artery smooth muscle cells; actives raise or lower the signal.

Read-out in test [15]: Low-density lipoprotein receptor (LDLR), LDLR (gene 3949)
Kind of test: BSK_CASM3C_LDLR: BioMAP Diversity Plus: CASM3C Assay for Low-density lipoprotein receptor (LDLR) Biomarker Activity (AID 2283045).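 Note: LDLR protein level on the cell surface quantified by ELISA.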 The following applies: primary human coronary artery smooth muscle cells; actives raise or lower the signal.

Read-out in test [16]: Monocyte Chemoattractant Protein-1 (MCP1), CCL2 (gene 6347)
Kind of test: BSK_CASM3C_MCP1: BioMAP Diversity Plus: CASM3C Assay for Monocyte Chemoattractant Protein-1 (MCP1) Biomarker Activity (AID 2283046).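 Note: MCP-1 level quantified by ELISA 24 h after dosing.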 To be noted: primary human coronary artery smooth muscle cells; actives raise or lower the signal.

Test [17] is described as follows: BSK_CASM3C_Proliferation: Cell Proliferation Assessment in the BioMAP Diversity Plus: CASM3C Assay (AID 2283047).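 Note: sulforhodamine B total protein stain as relative cell number at 560 nm; sub-confluent cells exposed 48 h before staining; fitted both ways against DMSO so gain or loss of cell number.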 To be noted: primary human coronary artery smooth muscle cells.
Read-out in test [18]: Monokine induced gamma interferon (MIG), CXCL9 (gene 4283)
Kind of test: BSK_CASM3C_MIG: BioMAP Diversity Plus: CASM3C Assay for Monokine induced gamma interferon (MIG) Biomarker Activity (AID 2283048). To be noted: primary human coronary artery smooth muscle cells; actives raise or lower the signal.

Read-out in test [19]: serum amyloid A (SAA), SAA1 (gene 6288)
Kind of test: BSK_CASM3C_SAA: BioMAP Diversity Plus: CASM3C Assay for serum amyloid A (SAA) Biomarker Activity (AID 2283049).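 Note: SAA protein level quantified by ELISA.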 The following applies: primary human coronary artery smooth muscle cells; actives raise or lower the signal.

Test [20] in a line: BSK_CASM3C_SRB: Viability Assessment in the BioMAP Diversity Plus: CASM3C Assay (AID 2283050). The following applies: primary human coronary artery smooth muscle cells.

As usually defined, the AC50 is the concentration giving half of the maximal activity seen.

SMILES strings stand for the structures. Calls of active or inactive are those of the source. Rule for the calls: active = hit-call score of the fitted dose curve at least 0.9, where 1 is the maximum; inactive = score below 0.9.

With `Cc1cccc(Nc2cc(Cl)nc(SCC(=O)O)n2)c1C`, the result in test [1], in test [2], in test [3], in test [4], in [5] and in test [6] was inactive. Also, the result in test [7], in [8], in [9], in [10], in [11] and in test [12] was inactive. The result in test [13], in test [14], in test [15], in test [16], in test [17] and in test [18] was inactive. Moreover, the outcome in test [19] and in test [20] was inactive.
As for `Cc1ccc2ncccc2c1`, the result in test [1], in test [2], in test [3], in [4], in [5] and in test [6] was inactive. Moreover, the result in test [7], in test [8], in test [9], in [10], in test [11] and in test [12] was inactive. The result in [13], in test [14], in [15], in test [16], in [17] and in test [18] was inactive. Further, the outcome in test [19] and in [20] was inactive.
For `CCc1c(C(=O)NN2CCCCC2)nn(-c2ccc(Cl)cc2Cl)c1-c1ccc(Br)cc1`, the AC50 in [1] is 9.41 µM (active); in test [2], 11 µM (active); in [3], 9.11 µM (active); in test [4] it was 24 µM (active); in [7], 11 µM (active); in test [8] it was 33.3 µM (active). For the same molecule, the concentration at half-maximal activity (AC50) in [9] was 14.4 µM (active); in [11], 20 µM (active); in test [13], 29.9 µM (active); in test [16], 33.8 µM (active); in [17] it was 20.2 µM (active); in [20], 16.8 µM (active). The result in test [5], in [6], in [10], in test [12], in test [14] and in test [15] was inactive. In addition, the outcome in [18] and in [19] was inactive.
As for `CCCCCCCCCCCCCCCCCC(=O)O`, the result in test [1], in [2], in [3], in test [4], in test [5] and in test [6] was inactive. Besides, the outcome in test [7], in test [8], in test [9], in test [10], in [11] and in test [12] was inactive. The result in test [13], in test [14], in test [15], in test [16], in [18] and in [19] was inactive. Moreover, the AC50 in test [17] was 8.81 µM (active).
Turning to `NCCO`, the outcome in test [1], in test [2], in [3], in test [4], in test [5] and in [6] was inactive. Also, the result in test [7], in test [8], in test [9], in test [10], in test [11] and in [12] was inactive. In addition, the outcome in test [13], in test [14], in test [15], in test [16], in test [17] and in [18] was inactive. For the same molecule, the outcome in test [19] and in [20] was inactive.
As to `Cc1cc(NC(=O)C(=O)O)cc(C)c1Oc1ccc(O)c2c1CCC2`, the result in test [1], in [2], in test [3], in [5], in test [6] and in [7] was inactive. The outcome in test [8], in test [9], in [10], in [11], in test [12] and in test [13] was inactive. The result in test [14], in [15], in [16], in [17], in test [18] and in [19] was inactive. Further, the result in test [20] was inactive.
As for `CN1CCCC1=O`, the result in test [1], in test [2], in test [3], in test [4], in test [5] and in test [6] was inactive. Also, the outcome in test [7], in [8], in test [9], in [10], in test [11] and in test [12] was inactive. For the same molecule, the result in test [13], in [14], in test [15], in [16], in [17] and in test [18] was inactive. For the same molecule, the outcome in [19] and in test [20] was inactive.

The values are drawn from PubChem BioAssay (EPA / NIEHS).
